Screens deposited in PubChem BioAssay by National Center for Advancing Translational Sciences (NCATS).
Compounds with a hit are over-represented: about 3.1% of the library has one in this group of screens.
Tau fluor counter: counter-screen for tau fibril formation inhibitors. 0.93% of 280,000 active. tau K18 P301L Alexa594 fluorescence, heparin fibrillization. Potency, µM (highest dose often 57.7 µM); further: nearly all actives have a fitted effect of over 55% in size
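Human tau K18 P301L (15 uM unlabeled, 0.24 uM Alexa 594-labeled) in 100 mM sodium acetate pH 7 with 20 uM heparin, 6 hr at 37 C. ThT 30 uM added, 1 hr ambient; Alexa 594 FP and total fluorescence read at 555/632 nm.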
TRb SRC2 PPI: disrupts binding of human TR beta to SRC2 | P10828 | TRbeta-SRC2 peptide binding, fluorescence polarization; receptor liganded with 1 µM T3 | Potency, µM (titrated, usually from 106 µM), most hits filed as inhibitors | 0.065% of 280,000 active; further: nearly all actives have a fitted effect of over 50% in size
Target sequence (P10828 whole entry, looked up): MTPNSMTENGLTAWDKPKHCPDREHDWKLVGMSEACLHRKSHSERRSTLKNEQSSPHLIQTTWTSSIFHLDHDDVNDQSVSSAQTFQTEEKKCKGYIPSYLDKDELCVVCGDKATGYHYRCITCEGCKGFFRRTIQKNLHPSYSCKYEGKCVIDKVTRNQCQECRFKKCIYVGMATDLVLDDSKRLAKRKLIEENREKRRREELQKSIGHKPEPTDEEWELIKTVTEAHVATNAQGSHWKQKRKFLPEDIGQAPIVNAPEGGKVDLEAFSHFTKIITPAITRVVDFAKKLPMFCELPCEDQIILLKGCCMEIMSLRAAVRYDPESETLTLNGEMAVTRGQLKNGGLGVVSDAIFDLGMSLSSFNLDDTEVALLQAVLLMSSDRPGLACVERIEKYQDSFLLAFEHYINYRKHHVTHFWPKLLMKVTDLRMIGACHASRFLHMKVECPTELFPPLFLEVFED
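Binding of a 20-amino-acid Texas Red SRC2 peptide (20 nM) to TRb ligand-binding domain (0.6 uM) with agonist T3 at 1 uM was followed by fluorescence polarization after a 5 hr room-temperature incubation.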
Tau ThT inhib: tau fibrillization inhibition (ThT binding). P10636. recombinant tau K18 P301L, heparin-induced fibrillization, ThT fluorescence. Potency, µM (highest dose often 57.4 µM), hits mostly inhibitors. 2.1% of 270,000 active; further: nearly all actives have a fitted effect of over 55% in size
Target sequence (P10636 561-689 P618L limits assumed): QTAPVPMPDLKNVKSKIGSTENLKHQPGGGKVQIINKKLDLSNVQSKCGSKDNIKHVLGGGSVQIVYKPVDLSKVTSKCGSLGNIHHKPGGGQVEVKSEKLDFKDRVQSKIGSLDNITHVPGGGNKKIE
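ThT emission at 510 nm, taken 1 hr after adding 30 uM dye, quantifies aggregates formed when 20 uM heparin acts on human tau K18 P301L for 6 hr at 37 C.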
Tau FP inhib: blocks human tau fibril formation measured by polarization | 0.39% of 280,000 active | Potency, µM (highest dose often 57.7 µM), most hits filed as inhibitors | K18 P301L tau heparin fibrillization, Alexa594 FP, 6 h; further: nearly all actives have a fitted effect of over 55% in size
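Recombinant K18 P301L […], labeled with Alexa 594 at 0.24 uM over 15 uM unlabeled; heparin inducer 20 uM final; 37 C, 6 hr; FP endpoint.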
TR SRC2 fluor cs: alters Texas Red total fluorescence, flagging assay interference; TRb/SRC2 Texas Red total fluorescence interference; AID 1479; Potency, µM (highest dose often 106 µM); 0.29% of 280,000 active; active means well fitted curve in either direction with a large enough effect; inconclusive means small, poorly fitted or top-dose-only effect
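Human TRb ligand-binding domain at 0.6 uM with 20 nM Texas Red SRC2 peptide in Tris buffer containing 1 uM T3 and 5% DMSO, incubated with compound 5 h at ambient temperature. Total fluorescence (555/632 nm) calculated as parallel + 2 × perpendicular.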
Numbers stand for hits; 0 = inactive; ? = inconclusive; - = no result given; ! = repeats disagree; [ ] = dose if it differs, or a comment. Unless noted, the call rests on the fitted dose curve; in most records, active means well fitted curve in the direction sought with a large enough effect; inconclusive means small, poorly fitted or top-dose-only effect, or another doubt; inactive means no such curve, though single readings can be large; an effect the other way counts as inactive or inconclusive.

SMILES | Tau fluor counter | TRb SRC2 PPI | Tau ThT inhib | Tau FP inhib | TR SRC2 fluor cs
CSC1=N[C@@](C)(c2ccccc2)C(=O)N1Nc1ccccc1 | - | 0 | - | - | 0
c1ccc2c(c1)[nH]c1cnccc12 | 0 | 0 | 0 | 0 | 0
CCOC(=O)Nc1cccc(OC(=O)Nc2ccccc2)c1 | - | 0 | - | - | 0
CCC(C)c1ccc(O)cc1 (centres undefined) | - | 0 | - | - | 0
Cc1ccc(/C=C2/C(=O)NC(=O)N(C)C2=O)cc1 | 0 | 0 | ? | 0 | 0
Cc1ccc(OCC(=O)N2CCN(CCc3ccncc3)CC2)cc1 | 0 | 0 | 0 | 0 | 0
O=CC(Cl)P(=O)(N1CCCCC1)N1CCCCC1 (centres undefined) | 0 | 0 | ? | 0 | 0
CCCCCCCCCCCCCCC(Br)C(=O)O (centres undefined) | - | 0 | - | - | 0
CC(=O)C1=C(C)OC(N)=C(C(=O)OC(C)C)C12C(=O)Nc1ccccc12 (centres undefined) | 0 | 0 | ? | 0 | 0
O=C(O)c1ccccc1N=Nc1c(O)[nH]c(=O)[nH]c1=O | 0 | 0 | 0 | 0 | 0
O=c1[nH]c(=S)[nH]c(O)c1N=Nc1cc2c(cc1[N+](=O)[O-])OCO2 | 0 | 0 | 12.6µM | 0 | 0
FC(F)C(F)(F)OCC(Cn1cncn1)c1ccc(Cl)cc1Cl (centres undefined) | - | 0 | - | - | 0
CCOP(=O)(OCC)SCSCC | - | 0 | - | - | 0
Nc1nc(N)nc(Cl)n1 | - | 0 | - | - | 0
CN1C(=O)NC(=O)/C(=C/c2ccc([N+](=O)[O-])o2)C1=O | 0 | 0 | 12.6µM | ? | 0
CC(C)OC(=O)Nc1cccc(Cl)c1 | 0 | 0 | 0 | 0 | 0
COP(=O)(OC)Oc1ccc([N+](=O)[O-])cc1 | - | 0 | - | - | 0
CN1c2ccc([N+](=O)[O-])cc2CC2(C(=O)NC(=O)N(c3ccccc3)C2=O)C1c1ccccc1 (centres undefined) | 0 | 0 | ? | 0 | 0
CNC(=O)O/N=C(\SC)C(=O)N(C)C | - | 0 | - | - | 0
COCCOC(=O)C1=C(C)OC(N)=C(C(=O)OC)C12C(=O)Nc1ccccc12 (centres undefined) | 0 | 0 | 39.8µM | ? | 0
CN/C(=N/[N+](=O)[O-])NCC1CCOC1 (centres undefined) | - | 0 | - | - | 0
CCc1ccc(OCC(=O)N2CCN(CCc3ccncc3)CC2)cc1 | 0 | 0 | 0 | 0 | 708µM[quencher]
C=C(C)C1CCC(C)=CC1c1c(O)cc(O)cc1CCCCC (centres undefined) | 28.2µM[quencher] | 0 | ? | 0 | 0
O=C(O[C@@H]1Cc2c(O)cc(O)cc2O[C@@H]1c1cc(O)c(O)c(O)c1)c1cc(O)c(O)c(O)c1 | 14.1µM[quencher] | 0 | 12.6µM | ? | 0
O=C(OC1Cc2c(O)cc(O)cc2OC1c1cc(O)c(O)c(O)c1)c1cc(O)c(O)c(O)c1 (centres undefined) | 6.31µM[quencher] | 0 | 6.31µM | 17.8µM | 0
SMILES | Tau fluor counter | TRb SRC2 PPI | Tau ThT inhib | Tau FP inhib | TR SRC2 fluor cs
N#CC(C#N)=NNc1cccc(Cl)c1 | ? | 0 | 4.47µM | ? | 0
O=c1[nH]c(=S)[nH]c(O)c1N=Nc1ccc(-c2ccccc2)cc1[N+](=O)[O-] | ? | 0 | 3.98µM | 0 | 0
Cc1ccccc1N1C(=O)CC(=O)NC1=O | 0 | 0 | 15.8µM | ? | 0
CCCN(CC)CC1COC2(CCC(C(C)(C)C)CC2)O1 (centres undefined) | - | 0 | - | - | 0
C#CCN1C(=O)COc2cc(F)c(N3C(=O)C4=C(CCCC4)C3=O)cc21 | - | 0 | - | - | 0
CC(C)(C)c1cc(C=C(C#N)C#N)cc(C(C)(C)C)c1O | ? | 0 | 15.8µM | ? | 0
Cn1ncnc2c(=O)n(C)c(=O)nc1-2 | 0 | ? | 11.2µM | ? | 0
CCOC(=O)c1cnc2c(ccc3ccccc32)c1Nc1ccc(N(C)C)cc1 | ? | 0 | ? | 0 | 0
Cn1c(O)c(N=Nc2cccc(S(=O)(=O)N3CCOCC3)c2)c(=O)n(C)c1=O | 0 | 0 | 0 | 0 | 0
O=C(O)C1Sc2[nH]c(=O)sc2C2c3cc(Cl)ccc3OC(=O)C12 (centres undefined) | ? | 0 | 22.4µM | 0 | 0
Cc1c(C)n(O)c2ccc3nonc3c12 | 0 | 0 | 31.6µM | ? | 0
CCN(CC)S(=O)(=O)c1cccc(N=Nc2c(O)n(CC)c(=S)n(CC)c2=O)c1 | ? | 0 | 15.8µM | 0 | 0
O=C(NC(=O)c1c(F)cccc1F)Nc1cc(Cl)c(OC(F)(F)C(F)C(F)(F)F)c(Cl)c1F (centres undefined) | - | 0 | - | - | 0
CN1C(=O)NC(=O)/C(=C\c2ccc([N+](=O)[O-])o2)C1=O | 0 | 0 | 28.2µM | ? | 0
O=C1NC(=O)N(c2ccccc2)C(=O)/C1=C\c1ccc([N+](=O)[O-])o1 | ? | 0 | 17.8µM | ? | 0
CC1(C)[C@H](C=C(Cl)Cl)[C@H]1C(=O)O[C@H](C#N)c1ccc(F)c(Oc2ccccc2)c1 | - | 0 | - | - | 0
O=C1NC(=O)N(Cc2cccs2)C(=O)/C1=C/c1ccc(N2CCOCC2)cc1 | 0 | 0 | ? | 0 | 0
C[N+]1(C)CCCCC1 | - | 0 | - | - | 0
O=C1NC(=S)NC(=O)C1=Cc1cccc2cc3ccccc3cc12 | 15.8µM[quencher] | 0 | 11.2µM | 0 | 0
N#CC(C#N)=NNc1ccc(S(=O)(=O)N2CCCC2)cc1 | 0 | 0 | 17.8µM | 0 | 0
O=C(Nc1ccc(Br)cc1)c1cc(Br)cc(Br)c1O | ? | 0 | 12.6µM | 0 | 0
N#CC(C#N)=Cc1ccc(O)c(O)c1 | 0 | 0 | 14.1µM! | ? | 0
N=C(N)c1c(O)n(C2CCCCC2)c(=O)n(C2CCCCC2)c1=O | ? | 0 | 0 | 28.2µM | 0
Cc1[nH]n(-c2ccccc2)c(=O)c1C(c1ccc([N+](=O)[O-])cc1)c1c(C)[nH]n(-c2ccccc2)c1=O | 0 | 0 | 0 | 0 | 0.355µM[quencher]
O=CC(Br)P(=O)(N1CCOCC1)N1CCOCC1 (centres undefined) | ? | 0 | 10µM | 25.1µM | 0
SMILES | Tau fluor counter | TRb SRC2 PPI | Tau ThT inhib | Tau FP inhib | TR SRC2 fluor cs
O=C1NC(=O)N(Cc2ccccc2Cl)C(=O)/C1=C/N1CCOCC1 | 0 | 0 | 17.8µM | ? | 0
CCOc1nc(F)cc2nc(S(=O)(=O)Nc3c(Cl)cccc3Cl)nn12 | - | 0 | - | - | 0
Cc1ccccc1N1C(=O)NC(=O)/C(=C\c2cc(Br)c(N3CCOCC3)o2)C1=O | 0 | 0 | 15.8µM | ? | 0
Brc1ccc(Br)cc1 | - | 0 | - | - | 0
COc1ccc2oc(=O)c(C(=O)NCCc3c(C)[nH]c4ccc(F)cc34)cc2c1 | 7.94µM[quencher] | 0 | ? | ? | 0
Cc1ccccc1N1C(=O)NC(=O)/C(=C/c2ccc(N3CCOCC3)o2)C1=O | 0 | 0 | 0 | 0 | 0
O=C1NC(=O)C(=Cc2ccccc2Oc2ccc(F)cc2)C(=O)N1 | 0 | 0 | ? | 0 | 0
CN(C)c1ccc(C=C2C(=O)NC(=S)NC2=O)cc1[N+](=O)[O-] | ? | 0 | 31.6µM | ? | 0
Cc1c2ccncc2c(C)c2c1[nH]c1ccccc12 | ? | 0 | 11.2µM | 0 | 0
Oc1c(Cl)cc(Cl)cc1Cl | - | 0 | - | - | 0
CCCCCc1cc(O)cc(O)c1 | - | 0 | - | - | 0
COC(C)(C)CCC[C@H](C)C/C=C/C(C)=C/C(=O)OC(C)C | - | 0 | - | - | 0
CCOP(=S)(OCC)SCCl | - | 0 | - | - | 0
